Assay results reported in PubChem BioAssay (NCI).
Compounds without any hit were thinned out: in the full panel of roughly 83,000, 20% have a hit.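 Results are percent growth after 48 hours of single-concentration exposure. 100 means growth as in untreated cells, lower positive values show inhibition; negative values down to -100 show cell death.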 A number with no mark means an inactive call. Activity calls are given as the source filed them. Rule for the calls: active = growth percent below 10; inactive = the rest.

Tested on: MDA-MB-468 breast
Assay: NCI-60 one-dose screen, 48 h (100 = growth as untreated, 0 = no growth, -100 = all killed)
Conditions: 10 µM unless noted

Row | SMILES | growth
1 | Cc1cc(N2CCCCC2)nc(NC2CCCC(Nc3ccnc4cc(Cl)ccc34)C2)n1 (stereo not given) | -77.6% (active)
2 | C#Cc1nc(/C=C/C(=O)c2nccn2C)cs1 | -28.5% (active)
3 | NC(=O)CC1C=CCC1 (stereo not given) | 111%
4 | COc1c(C(NC(=O)c2ccccc2)c2sccc2C)cc(Cl)c2cccnc12 (stereo not given) | 102%
5 | COc1ccc(C2=C(Nc3ccc(C(=O)Nc4ccccc4)cc3)C(=O)N(C)C2=O)cc1 | 88.1%
6 | COc1ccc(/C=C/C(=O)C(CC2CCC2)C(=O)/C=C/c2ccc(OC)c(OC)c2)cc1OC | -22.2% (active)
7 | O=C(CSc1nnc(Cc2ccccc2Nc2c(Cl)cccc2Cl)n1-c1ccccc1)N1N=C(c2ccc3ccccc3c2)CC1c1ccc(Cl)cc1 (stereo not given) | 114%
8 | N/C(=N\S(=O)(=O)c1ccccc1)Nc1nc2ccccc2s1 | 91%
9 | O=C(O)c1cn(C2CC2)c2cc(N3CCN(Cc4c(O)ccc5ccccc45)CC3)c(F)cc2c1=O | 35.1%
10 | O=C1c2cc3c(cc2-c2c1c1cc(F)c(F)cc1c(=O)n2CCCn1ccnc1)OCO3 | -53.6% (active)
11 | CCCCCCCCCCCC[N+]1(CCCCCCCCCCCC)CCCC(C)C1 (stereo not given) | -89.7% (active)
12 | CC1CCN(C(=O)CCCl)c2ccccc21 (stereo not given) | 108%
13 | O=c1cc(-c2ccccc2)nc2sc(-c3c[nH]c4ccc(F)cc34)nn12 | 67.4%
14 | O=C(N/N=C/c1ccc(O)cc1O)c1cccc(Nc2ccnc(C(F)(F)F)c2)c1 | 43.1%
15 | COC(=O)[C@]1(C)CCC[C@]2(C)c3ccc(C(C)C)cc3C(=O)[C@@H](Br)[C@@H]12 | 78.3%
16 | CC1CCCC(C(=O)O)C1C(=O)O (stereo not given) | 97%
17 | Cc1cccc2cc(/C=C/C(=O)/C=C/c3ccc(Cl)cc3)c(=O)[nH]c12 | 61.7%
18 | Clc1ccccc1CNc1c2ccccc2nc2ccccc12 | -27.9% (active)
19 | COc1ccc(C2=C/C(=C\c3ccc(Cl)cc3)C(=O)N2/N=C/c2ccc(Cl)cc2)cc1 | 94.3%
20 | CCCCCCCCn1ccc2cc(NC(=O)CN3CCN(c4nc(C)cc(N5CCCCC5)n4)CC3)ccc21 | 73.2%

Row | SMILES | growth
21 | C=CC(=O)Nc1cccc(-c2nc(SC)nc(NCCc3ccc(OC)c(OC)c3)c2C#N)c1 | 19.2%
22 | CN1CCN(c2ccc(C(=O)Nc3cccc(-c4cn(-c5ccc(S(N)(=O)=O)cc5)nn4)c3)cc2C(F)(F)F)CC1 | 68.9%
23 | Fc1ccc(NCc2cn(-c3ccccc3)nc2-c2ccc(OCc3ccccc3)cc2)cc1Cl | 119%
24 | COc1ccc(/C(C#N)=C2C=C/C(=N/O)c3ccccc3\2)cc1 | 37.1%
25 | COc1cc(OC)cc(-c2ccc(-c3ccc(C(=N)N)s3)s2)c1 | -76.9% (active)
26 | O=C1/C(=C\c2cn(CC(O)CN3CCCCC3)c3ccccc23)c2ccccc2N1c1c(Cl)cccc1Cl (stereo not given) | -93.3% (active)
27 | NS(=O)(=O)c1ccc(Nc2cc(-c3ccccc3)nc(SCC(=O)c3ccccc3)n2)cc1 | 99.3%
28 | O=C(/C=C/c1ccc(Cl)c(Cl)c1)Nc1ncc(Cc2ccc(Cl)c(Cl)c2)s1 | 68.5%
29 | Oc1c(Cl)cc(Cl)cc1/C=N/Nc1nnc(N/N=C/c2cc(Cl)cc(Cl)c2O)c2ccccc12 | -29.9% (active)
30 | C=C1C(=O)O[C@H]2[C@H]1CC/C(C(=O)NCCOCCOCC(=O)Nc1ccc(OC)c(C(N)=O)c1O)=C\CC[C@@]1(C)O[C@@H]21 | 77.8%
31 | COc1ccc(Nc2ncccc2C(=O)NCc2cn(Cc3cc(OC)cc(OC)c3)nn2)cc1 | 103%
32 | COc1ccc(-c2ccc(NC(=O)Nc3ccc(Cl)c(C(F)(F)F)c3)c(C)n2)cc1 | 38.5%
33 | CCCCc1nc2c(N)nc3ccccc3c2n1Cc1cccc(CN)c1 | 27.3%
34 | CN(C)c1nc2c(N)ncnc2n1C1OC(CO)C(O)C1O (stereo not given) | 102%
35 | N#Cc1c(-c2cccc(Cl)c2)cc(-c2cccnc2)[nH]c1=O | 49.3%
36 | COc1cc(-c2nc(N=Nc3c(O)[nH]c4ccc(Br)cc34)[nH]c(=O)c2C#N)cc(OC)c1OC | 103%
37 | CCN(CC)CCN1C(=O)c2c(c(C)c3c(oc4cc(OC)ccc43)c2C)C1=O | 114%
38 | CCCCc1n(Cc2ccc3ccccc3n2)cc[n+]1Cc1ccc2ccccc2c1 | -31.4% (active)
39 | Clc1ccc(Nc2ncnc3c2sc2ncccc23)cc1 | 23%
40 | CCCCCc1ccc(S(=O)(=O)Nc2cc(-c3csc(NC(=O)CN4CCN(C)CC4)n3)ccc2OC)cc1 | 35.2%
